Laboratory results as given in the supplement of paper PMC10338343.
± gives the standard deviation. Over roughly 6,600 sequences, “pre-steady-state target cleavage rate” has its median near 0.07; the highest 2% begin near 0.72. For the sample, the highest values were picked, then their nearest neighbours and some sequences at random.
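Also: 1 nM active piRISC with 0.1 nM target library at 33 °C single turnover.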

The sequences below were run on MIWI (PIWIL1) piRISC loaded with Kctd7 piRNA (30 nt) (assay: pre-steady-state target cleavage rate (min^-1); MIWI and MILI are mouse PIWI proteins and EfPiwi is from a freshwater sponge; tags in brackets are library labels; higher = faster piRNA-guided slicing of the target). Conditions: guide: Kctd7 piRNA 5'p-UGUUAAUCUCUCAGAGAAGGUGACAGUGAU; auxiliary factor: 500 nM mouse GTSF1.
Method in brief: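 The pre-steady-state cleavage rate was derived from a burst-and-steady-state fit of Cleave-'n-Seq data. For these assays, 1 nM active affinity-purified piRISC loaded with a single synthetic guide was mixed with […] a transcribed, DNA-blocked target RNA library in HEPES–potassium acetate buffer at 33 °C, with or without 500 nM GTSF1 partner protein, for 0–8 or 0–960 min. Sequencing counts of uncleaved targets were normalised to depth and to weakly complementary targets, and k3 was capped at 0.0001 min^-1 after three trials were pooled.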
UAGUGACUCACCUUCUUUGAGAGAUUAACA was tested, and the “pre-steady-state target cleavage rate” value was 0.196 ± 0.021.
UAGACUGUCACCUUUCUGAGAGAUUAACA was tested, and the “pre-steady-state target cleavage rate” value was 0.5 ± 0.033.
In the case of UACACUGUCACCUUCUCUCUGAGAUUAACA, the “pre-steady-state target cleavage rate” value is reported as 0.0197 ± 0.0062.
In the case of “UACACUGUCACCUUCUCUGAGAGAUUAACC [g2:g28:cont:t1C]”, the “pre-steady-state target cleavage rate” value is reported as 0.391 ± 0.034.
UACAGUGUCACCAUCUCUGAGAGAUUAACA was tested, and the “pre-steady-state target cleavage rate” value was 0.592 ± 0.036.
In the case of UACACGGUCACCUUCUCUGAGAGAUUAACA, the “pre-steady-state target cleavage rate” value is reported as 0.593 ± 0.027.
With UUCACUGUUACCUUCUCUGAGAGAUUAACA the “pre-steady-state target cleavage rate” value was 0.342 ± 0.032.
UAGUGUGUCACGUUCUCUGAGAGAAUAACA was tested, and the “pre-steady-state target cleavage rate” value was 0.19 ± 0.037.
In the case of UAGUGCGUCACCUUCUCUGAGAGAUUAACA, the “pre-steady-state target cleavage rate” value is reported as 0.623 ± 0.04.
With AUCACUGUCACCUUCUCUGAGAGUUUAUCA the “pre-steady-state target cleavage rate” value was 0.753 ± 0.19.
For UAGUGACAGUCCCUUCUCUGAGAGAUUAACA, the “pre-steady-state target cleavage rate” value was 0.611 ± 0.046.
With UUGACUGUCACCUUCUCUGAGACAUUAACA the “pre-steady-state target cleavage rate” value was 0.0684 ± 0.0093.
With UAGUGACACACCUUCUCUGAAAGAUUAACA the “pre-steady-state target cleavage rate” value was 0.384 ± 0.029.
UACACUGUCACCGUUCUCUGAGAGAUUAACA was tested, and the “pre-steady-state target cleavage rate” value was 0.586 ± 0.03.
With UUCACUUGUCACCUUCUCUGAGAGAUUAACA the “pre-steady-state target cleavage rate” value was 0.63 ± 0.09.
For UACACCUGUCACCUUCUCUGAGAGAUUAACA, the “pre-steady-state target cleavage rate” value was 0.79 ± 0.051.
For UUCACACUCACCUUCUCUGAGAGAUUUUGA, the “pre-steady-state target cleavage rate” value was 0.0972 ± 0.024.
UACACUGGUCACCUUCUCUGAGAGAUUAACA was tested, and the “pre-steady-state target cleavage rate” value was 0.676 ± 0.038.
With AUCUGAGUCACCUUCUCUGAGAGAUUAACA the “pre-steady-state target cleavage rate” value was 0.652 ± 0.053.
With UAGUGUGUCACCUUCUCUGAGACUUUAUGA the “pre-steady-state target cleavage rate” value was 0.00826 ± 0.0044.
With UACGACUGUCACCUUCUCUGAGAGAUUAACA the “pre-steady-state target cleavage rate” value was 0.746 ± 0.07.
For UACAACUGUCACCUUCUCUGAGAGAUUAACA, the “pre-steady-state target cleavage rate” value was 0.744 ± 0.042.
With UAGUGAGUCAGCCUUCUCUGAGAGAUUAACA the “pre-steady-state target cleavage rate” value was 0.176 ± 0.02.
With UUCACUGUCAGCUUCUCUGAGAGAUUAACA the “pre-steady-state target cleavage rate” value was 0.723 ± 0.032.
For UAGUGACUCACCUUCUCUGUGACAUUAACA, the “pre-steady-state target cleavage rate” value was 0.0765 ± 0.0076.
For UACACUGUCACCUUGUCUGAGAGAUUUUGA, the “pre-steady-state target cleavage rate” value was 1.02 ± 0.24.
In the case of UACACUGAGACCUUCUCUGAGAGAUUAUGA, the “pre-steady-state target cleavage rate” value is reported as 0.0374 ± 0.015.
In the case of AACACUGUCACCUUCUCUGAGAGAUUAACA, the “pre-steady-state target cleavage rate” value is reported as 0.746 ± 0.03.
UACACUGUCACCUUGUCUGAGAGUUUAACA was tested, and the “pre-steady-state target cleavage rate” value was 0.442 ± 0.11.
For AUCACUGUCACUCUUCUCUGAGAGAUUAACA, the “pre-steady-state target cleavage rate” value was 0.53 ± 0.035.
For UAGUGAGUCACCUUCUGUGAGAGAUUUUGA, the “pre-steady-state target cleavage rate” value was 0.012 ± 0.0055.
For UUCACUGUCACCUUCUCUGAGAGAAUUAACA, the “pre-steady-state target cleavage rate” value was 0.641 ± 0.098.
UAUACUGUCACCUUCUCUGAGAGAUUAACA was tested, and the “pre-steady-state target cleavage rate” value was 0.767 ± 0.047.
For AUCAACUGUCACCUUCUCUGAGAGAUUAACA, the “pre-steady-state target cleavage rate” value was 0.737 ± 0.049.
With UAGUGACUCACGUUCUCUGAGAGAUUUUGA the “pre-steady-state target cleavage rate” value was < 0.0001.
For UAGUGACAGACCUUCACUGAGAGAUAAACA, the “pre-steady-state target cleavage rate” value was 0.0224 ± 0.007.
In the case of UAGACUGUCAUCUUCUCUGAGAGAUUAACA, the “pre-steady-state target cleavage rate” value is reported as 0.848 ± 0.051.
For UAGACUGUCACCUUCUGUGAGAGAUAUUGA, the “pre-steady-state target cleavage rate” value was 0.0117 ± 0.004.
In the case of AUCUCUGUCACCUUCUCUGAGAGUUUAACA, the “pre-steady-state target cleavage rate” value is reported as 0.711 ± 0.12.
In the case of UUCACUGUCACCUUCUCUGAGCGAUUAACA, the “pre-steady-state target cleavage rate” value is reported as 0.13 ± 0.0091.
AUCACUGUACACCUUCUCUGAGAGAUUAACA was tested, and the “pre-steady-state target cleavage rate” value was 0.8 ± 0.055.
For UAGACUGUCACCUACUCUGAGAGUUUAACA, the “pre-steady-state target cleavage rate” value was 0.147 ± 0.023.
UACACUCACACCUUCUCUGAGAGAUAUUGA was tested, and the “pre-steady-state target cleavage rate” value was 0.0241 ± 0.012.
UUCACUGUCACGUUCUCUGAGAGAUUAACA was tested, and the “pre-steady-state target cleavage rate” value was 0.681 ± 0.035.
UAGUCUGUCACCUUCGCUGAGAGAUUAACA was tested, and the “pre-steady-state target cleavage rate” value was 0.416 ± 0.035.
For UAGUGAGUCACGUUCUCAGAGAGAUUAACA, the “pre-steady-state target cleavage rate” value was 0.171 ± 0.017.
For UAGUCUGUCACCUUCUCUGAGAGUUUAACA, the “pre-steady-state target cleavage rate” value was 0.365 ± 0.053.
In the case of UAGUGACACACCAUCUCUGAGAGAUUAACA, the “pre-steady-state target cleavage rate” value is reported as 0.274 ± 0.027.
For UUCACUGUCACCAUCUCUGAGAGAUUAACA, the “pre-steady-state target cleavage rate” value was 0.738 ± 0.029.
AUCUCUGUCACCAUCUCUGAGAGAUUAACA was tested, and the “pre-steady-state target cleavage rate” value was 0.633 ± 0.03.
UUCAGUGUCACCAUCUCUGAGAGAUUAACA was tested, and the “pre-steady-state target cleavage rate” value was 0.585 ± 0.037.
With UACAGCUGUCACCUUCUCUGAGAGAUUAACA the “pre-steady-state target cleavage rate” value was 0.749 ± 0.036.
“UACACUGUCACCUUCUCUGAGAGAUUAACA [g2:g28:cont:t1A]” was tested, and the “pre-steady-state target cleavage rate” value was 0.563 ± 0.039.
UAGAGCUGUCACCUUCUCUGAGAGAUUAACA was tested, and the “pre-steady-state target cleavage rate” value was 0.706 ± 0.047.
With UAGUGACAGUCCUUACUCUGAGAGAUUAACA the “pre-steady-state target cleavage rate” value was 0.0326 ± 0.0043.
UACACUGUCACCUUGCUCUGAGAGAUUAACA was tested, and the “pre-steady-state target cleavage rate” value was 1.01 ± 0.17.
With UUCACUGUCACCUUCUCUGACGAGAUUAACA the “pre-steady-state target cleavage rate” value was 0.0334 ± 0.0098.
For UACACUGUCACCUUCACUGAGACAUUAACA, the “pre-steady-state target cleavage rate” value was 0.19 ± 0.025.
With UACUGUGUCACCUUCUCUGAGAGAUUAACA the “pre-steady-state target cleavage rate” value was 0.63 ± 0.027.
In the case of UAGUCUGUCACCUUCUCAGAGAGAUUUUGA, the “pre-steady-state target cleavage rate” value is reported as 0.0587 ± 0.02.
UAGUGACACAGCUUCUCUGAGAGAUUAUGA was tested, and the “pre-steady-state target cleavage rate” value was 0.00591 ± 0.0022.
UAGUGACAGACCUUCCUCUGAGAGAUUAACA was tested, and the “pre-steady-state target cleavage rate” value was 0.0189 ± 0.004.
In the case of UACACUGUGACCUUCUCUGAGAGAUUAACA, the “pre-steady-state target cleavage rate” value is reported as 0.464 ± 0.037.
With UAAACUGUCACCUUCUCUGAGAGAUUAACA the “pre-steady-state target cleavage rate” value was 0.677 ± 0.03.
With AUCACUGUCACCUUCUCUGAGAGAUUUUGA the “pre-steady-state target cleavage rate” value was 0.0948 ± 0.023.
For AUCACUGUCGCCUUCUCUGAGAGAUUAACA, the “pre-steady-state target cleavage rate” value was 0.819 ± 0.053.
For UAGUCUGUGACCUUCUGUGAGAGAUUAACA, the “pre-steady-state target cleavage rate” value was 0.399 ± 0.028.
In the case of UAGACUGUCACCUUUCUCUGAGAGAUUAACA, the “pre-steady-state target cleavage rate” value is reported as 0.538 ± 0.039.
